The target of test [1] is human RAR-related Orphan Receptor gamma (RORg), RORC (gene 6097) (UniProt P51449). Put plainly: ATG_RORg_TRANS: Attagene TRANS-FACTORIAL HepG2 Assay for human RAR-related Orphan Receptor gamma (RORg) (AID 2283011; active = hit-call score of the fitted dose curve at least 0.9, where 1 is the maximum). The essentials: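 Reporter transcripts from a transfected RORg-GAL4 chimera in HepG2 cells were quantified 24 h after dosing by RT-PCR, 6-FAM labelling, HpaI digestion and capillary electrophoresis; increases over DMSO baseline were fitted.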
Sequence of human RAR-related Orphan Receptor gamma (RORg), RORC (gene 6097) (P51449 whole entry, looked up, the tested form may be a part): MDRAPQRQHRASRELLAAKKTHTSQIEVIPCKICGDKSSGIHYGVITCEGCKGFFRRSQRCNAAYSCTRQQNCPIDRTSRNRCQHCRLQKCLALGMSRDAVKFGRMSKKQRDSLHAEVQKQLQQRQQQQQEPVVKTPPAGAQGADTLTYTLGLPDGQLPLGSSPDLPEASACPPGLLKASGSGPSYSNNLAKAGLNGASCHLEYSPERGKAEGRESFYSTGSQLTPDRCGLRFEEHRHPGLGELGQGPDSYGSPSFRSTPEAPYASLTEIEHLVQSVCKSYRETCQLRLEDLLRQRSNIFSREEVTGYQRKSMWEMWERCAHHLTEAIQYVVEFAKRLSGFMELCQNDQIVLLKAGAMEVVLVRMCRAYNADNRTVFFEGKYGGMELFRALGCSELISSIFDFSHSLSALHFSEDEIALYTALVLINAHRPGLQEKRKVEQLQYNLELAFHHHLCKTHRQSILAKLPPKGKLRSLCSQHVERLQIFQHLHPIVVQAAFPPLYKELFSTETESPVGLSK

Test [2] has as its target Retinoic acid receptor RXR-alpha (Homo sapiens) (UniProt P19793). Put plainly: ATG_RXRa_TRANS: Attagene TRANS-FACTORIAL HepG2 Assay for human Retinoid X Receptor alpha (RXRa) (AID 2283012; active = hit-call score of the fitted dose curve at least 0.9, where 1 is the maximum). The essentials:
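Cells (HepG2) carried transiently transfected GAL4-responsive reporter units. Following a 24 h chemical incubation, reporter mRNA induction was read via RT-PCR fragment analysis; DMSO served as negative control and baseline.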

Test [3] concerns the target human Retinoid X Receptor beta (RXRb), RXRB (gene 6257) (UniProt P28702). In words: ATG_RXRb_TRANS: Attagene TRANS-FACTORIAL HepG2 Assay for human Retinoid X Receptor beta (RXRb) (AID 2283013; active = hit-call score of the fitted dose curve at least 0.9, where 1 is the maximum). The method, boiled down:
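Multiplexed TRANS reporter assay in HepG2; 24 h dosing; reporter mRNA by RT-PCR/CE fluorescence; gain-of-signal relative to DMSO.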

Test [4] deals with human Thyroid Receptor alpha (THRa1), THRA (gene 7067) (UniProt P10827). Put plainly: ATG_THRa1_TRANS: Attagene TRANS-FACTORIAL HepG2 Assay for human Thyroid Receptor alpha (THRa1) (AID 2283014; active = hit-call score of the fitted dose curve at least 0.9, where 1 is the maximum). The method, boiled down: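 Transcripts from GAL4-UAS-driven reporters, measured after 24 h compound exposure by RT-PCR plus capillary electrophoresis of 6-FAM-labeled fragments, were fitted for gain of signal relative to DMSO. Cells: transiently transfected HepG2 expressing NR-Gal4 chimeras.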
Sequence of human Thyroid Receptor alpha (THRa1), THRA (gene 7067) (P10827 whole entry, looked up, the tested form may be a part): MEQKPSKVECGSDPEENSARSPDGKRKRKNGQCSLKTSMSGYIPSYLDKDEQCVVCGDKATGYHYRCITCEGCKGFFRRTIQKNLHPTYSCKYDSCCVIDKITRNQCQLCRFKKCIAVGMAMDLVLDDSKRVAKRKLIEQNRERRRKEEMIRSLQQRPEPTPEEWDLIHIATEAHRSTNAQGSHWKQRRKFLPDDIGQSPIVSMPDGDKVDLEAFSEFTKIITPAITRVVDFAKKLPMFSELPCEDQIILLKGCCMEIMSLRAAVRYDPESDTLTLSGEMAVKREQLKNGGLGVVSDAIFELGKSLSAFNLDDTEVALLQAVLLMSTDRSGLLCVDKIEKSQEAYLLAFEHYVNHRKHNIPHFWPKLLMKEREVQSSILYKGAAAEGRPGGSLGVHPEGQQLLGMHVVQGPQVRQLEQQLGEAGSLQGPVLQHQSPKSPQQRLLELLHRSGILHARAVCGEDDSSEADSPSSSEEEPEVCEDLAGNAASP

Read-out in test [5]: E-selectin (Homo sapiens) (UniProt P16581)
Put plainly: BSK_3C_Eselectin: BioMAP Diversity Plus: 3C Assay for Eselectin Biomarker Activity (AID 2283015).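 As to outcome: cell surface E-selectin protein quantified by ELISA 24 h after dosing.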 The settings on record: primary human endothelial cells (HUVEC); actives raise or lower the signal. The essentials: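 E-selectin ELISA readout, fitted bidirectionally relative to DMSO, taken 24 h post-dosing in HUVEC cultures of the 3C system. Overt cytotoxicity tracked with sulforhodamine B staining of parallel wells.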

Read-out in test [6]: Interleukin-1 alpha (IL1a), IL1A (gene 3552)
In words: BSK_BE3C_IL1a: BioMAP Diversity Plus: BE3C Assay for Interleukin-1 alpha (IL1a) Biomarker Activity (AID 2283016). The settings on record: primary human bronchial epithelial cells; actives raise or lower the signal. The essentials: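 Cultures of primary human bronchial epithelial cells receive test chemical. After 24 h, IL-1a is quantified by ELISA, while parallel wells are fixed in TCA and SRB-stained for total protein. Changes in either direction are fitted relative to DMSO.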

Read-out in test [7]: Monocyte Chemoattractant Protein-1 (MCP1), CCL2 (gene 6347)
Put plainly: BSK_3C_MCP1: BioMAP Diversity Plus: 3C Assay for Monocyte Chemoattractant Protein-1 (MCP1) Biomarker Activity (AID 2283017). The settings on record: primary human endothelial cells (HUVEC); actives raise or lower the signal. The method, boiled down: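 MCP-1 was measured by ELISA 24 h after dosing in primary HUVEC 3C cultures and fitted in both directions relative to DMSO; cytotoxicity was checked by SRB total-protein staining in parallel wells.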

Read-out in test [8]: Monocyte Chemoattractant Protein-1 (MCP1), CCL2 (gene 6347)
In words: BSK_4H_MCP1: BioMAP Diversity Plus: 4H Assay for Monocyte Chemoattractant Protein-1 (MCP1) Biomarker Activity (AID 2283018). The settings on record: primary human endothelial cells (HUVEC); actives raise or lower the signal. The method, boiled down: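 Readout: MCP-1 ELISA on compound-treated HUVEC, sampled 24 h post-dosing. Baseline and negative control DMSO; bidirectional fit. Overt toxicity checked alongside by sulforhodamine B protein staining at time of biomarker measurement.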

Read-out in test [9]: Human Leukocyte Antigen - DR isotype (HLADR), HLA-DRA (gene 3122)
Put plainly: BSK_3C_HLADR: BioMAP Diversity Plus: 3C Assay for Human Leukocyte Antigen - DR isotype (HLADR) Biomarker Activity (AID 2283019).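 As to outcome: ELISA of cell-surface HLA-DR on HUVEC 24 h after dosing.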 To be noted: primary human endothelial cells (HUVEC); actives raise or lower the signal. The essentials:
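Bidirectional fitting against DMSO was applied to the HLA-DR ELISA signal from human umbilical vein endothelial cells, 24 h post-dose. Cytotoxicity came from parallel SRB total-protein staining; 3C proliferation was counted by SRB at 48 h.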

Read-out in test [10]: Monokine induced gamma interferon (MIG), CXCL9 (gene 4283)
In words: BSK_3C_MIG: BioMAP Diversity Plus: 3C Assay for Monokine induced gamma interferon (MIG) Biomarker Activity (AID 2283021).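 As to AC50: MIG protein level measured by immunoassay in the treated endothelial cultures.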 The settings on record: primary human endothelial cells (HUVEC); actives raise or lower the signal. The method, boiled down:
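After 24 h of treatment, human umbilical vein endothelial cultures (3C system) had their MIG biomarker level determined by ELISA, with DMSO serving as negative control.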

The target in test [11] is human Vitamin D Receptor (VDR), VDR (gene 7421) (UniProt P11473). In words: ATG_VDR_TRANS: Attagene TRANS-FACTORIAL HepG2 Assay for human Vitamin D Receptor (VDR) (AID 2283022; active = hit-call score of the fitted dose curve at least 0.9, where 1 is the maximum). The essentials:
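Transactivation by an exogenous VDR-Gal4 chimera in transiently transfected HepG2 cells was measured as reporter transcript level 24 hours after chemical treatment. RT-PCR products were analysed by capillary electrophoresis and fitted in the positive direction relative to DMSO.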

A short description of test [12]: BSK_3C_SRB: Viability Assessment in the BioMAP Diversity Plus: 3C Assay (AID 2283023).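 Also: fitted both ways against DMSO so a hit may be signal rise or drop.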 To be noted: primary human endothelial cells (HUVEC). The method, boiled down: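 Cytotoxicity readout in parallel HUVEC 3C cultures: after 24 h compound exposure, cells fixed with 10% TCA, stained with 0.1% SRB and read at 560 nm. Gain or loss relative to DMSO fitted.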
Read-out in test [13]: Matrix Metallopeptidase 1 (MMP1), MMP1 (gene 4312)
In words: BSK_BE3C_MMP1: BioMAP Diversity Plus: BE3C Assay for Matrix Metallopeptidase 1 (MMP1) Biomarker Activity (AID 2283024). The settings on record: primary human bronchial epithelial cells; actives raise or lower the signal. The method, boiled down:
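Dose cells, wait 24 h, run MMP1 ELISA; cells are human bronchial epithelial primaries. Both increases and decreases relative to DMSO counted.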

Test [14] can be described thus: BSK_3C_Vis: BioMAP Diversity Plus: 3C Assay for Morphology Visualization (AID 2283025).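 Also: fitted both ways so gain or loss versus DMSO counts.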 To be noted: primary human endothelial cells (HUVEC). The method, boiled down:
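Endothelial cells from human umbilical vein were treated with test chemicals for 24 h and inspected by light microscopy for changes in cell conformation.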

A short description of test [15]: BSK_4H_SRB: Viability Assessment in the BioMAP Diversity Plus: 4H Assay (AID 2283027).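 Also: cells exposed to compound for 24 h before staining.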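 As to AC50: curves fitted both ways versus DMSO so AC50 may be loss or gain.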 To be noted: primary human endothelial cells (HUVEC). The essentials:
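Human umbilical vein endothelial cells, 24 h after chemical dosing; total protein measured by 0.1% sulforhodamine B staining after 10% TCA fixation, read at 560 nm. Bidirectional fitting against DMSO.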

A short description of test [16]: BSK_BE3C_SRB: Viability Assessment in the BioMAP Diversity Plus: BE3C Assay (AID 2283028).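 As to AC50: fitted both ways so AC50 may mark signal gain or loss versus DMSO.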 To be noted: primary human bronchial epithelial cells. The essentials:
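Cytotoxicity read-out: SRB (0.1%) staining of TCA-fixed (10%) human lung bronchial epithelial cells, absorbance 560 nm, 24 h post-dosing. Curves fitted both directions relative to DMSO.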

Read-out in test [17]: Thrombomodulin, THBD (gene 7056)
In words: BSK_3C_Thrombomodulin: BioMAP Diversity Plus: 3C Assay for Thrombomodulin Biomarker Activity (AID 2283029). The settings on record: primary human endothelial cells (HUVEC); actives raise or lower the signal. The essentials:
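Thrombomodulin ELISA, human primary HUVEC, 24 h post-dose; data fitted in both directions relative to DMSO.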

Read-out in test [18]: Urokinase-type plasminogen activator receptor (uPAR), PLAUR (gene 5329)
In words: BSK_4H_uPAR: BioMAP Diversity Plus: 4H Assay for Urokinase-type plasminogen activator receptor (uPAR) Biomarker Activity (AID 2283030). The settings on record: primary human endothelial cells (HUVEC); actives raise or lower the signal. The method, boiled down:
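uPAR level read by ELISA on HUVEC cultures (BioMAP 4H) 24 h post-dosing, analyzed for gain or loss relative to DMSO. Parallel SRB staining assessed overt cytotoxicity.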

Read-out in test [19]: Interleukin-8 (IL8), CXCL8 (gene 3576)
In words: BSK_3C_IL8: BioMAP Diversity Plus: 3C Assay for Interleukin-8 (IL8) Biomarker Activity (AID 2283020). The settings on record: primary human endothelial cells (HUVEC); actives raise or lower the signal. The essentials: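 Human vascular endothelial cells (umbilical vein) in the 3C system; IL-8 level detected by ELISA at 24 h post-dose, with DMSO as baseline.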

Read-out in test [20]: Pselectin, SELP (gene 6403)
In words: BSK_4H_Pselectin: BioMAP Diversity Plus: 4H Assay for Pselectin Biomarker Activity (AID 2283026). The settings on record: primary human endothelial cells (HUVEC); actives raise or lower the signal. The method, boiled down:
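Human vascular endothelium from umbilical vein; P-selectin measured by ELISA at 24 h post-dose, with cytotoxicity checked by sulforhodamine B total-protein staining in parallel cultures (0.1% SRB after 10% TCA fixation, read at 560 nm).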

Structures are written as SMILES. Several values for one entry are separate records, joined by “and”; a condition that tells them apart may be missing. Identical values can stand only once. Results filed as inconclusive are left out. More than one record can exist for a structure, and the calls need not agree. Activity calls are given as the source filed them. The calls were made as follows, unless noted: active = hit-call score of the fitted dose curve at least 0.9, where 1 is the maximum; inactive = score below 0.9.

Sequence of E-selectin (Homo sapiens) (P16581 whole entry, looked up): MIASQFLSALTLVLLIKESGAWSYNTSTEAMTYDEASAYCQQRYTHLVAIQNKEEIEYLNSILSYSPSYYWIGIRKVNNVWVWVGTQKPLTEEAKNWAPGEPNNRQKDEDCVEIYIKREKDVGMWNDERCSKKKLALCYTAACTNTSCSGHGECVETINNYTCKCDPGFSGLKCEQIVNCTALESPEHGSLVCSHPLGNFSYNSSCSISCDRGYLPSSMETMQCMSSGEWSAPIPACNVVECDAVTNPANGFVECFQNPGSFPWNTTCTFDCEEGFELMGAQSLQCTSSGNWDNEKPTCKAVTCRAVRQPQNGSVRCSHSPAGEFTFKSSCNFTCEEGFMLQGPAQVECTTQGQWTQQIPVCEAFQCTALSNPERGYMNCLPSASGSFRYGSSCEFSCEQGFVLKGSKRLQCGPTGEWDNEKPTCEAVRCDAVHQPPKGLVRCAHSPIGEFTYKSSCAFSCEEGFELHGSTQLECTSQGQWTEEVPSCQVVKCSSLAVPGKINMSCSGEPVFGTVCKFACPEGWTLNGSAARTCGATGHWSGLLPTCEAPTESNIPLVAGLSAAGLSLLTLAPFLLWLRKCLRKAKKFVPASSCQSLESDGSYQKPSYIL
Sequence of human Vitamin D Receptor (VDR), VDR (gene 7421) (P11473 whole entry, looked up, the tested form may be a part): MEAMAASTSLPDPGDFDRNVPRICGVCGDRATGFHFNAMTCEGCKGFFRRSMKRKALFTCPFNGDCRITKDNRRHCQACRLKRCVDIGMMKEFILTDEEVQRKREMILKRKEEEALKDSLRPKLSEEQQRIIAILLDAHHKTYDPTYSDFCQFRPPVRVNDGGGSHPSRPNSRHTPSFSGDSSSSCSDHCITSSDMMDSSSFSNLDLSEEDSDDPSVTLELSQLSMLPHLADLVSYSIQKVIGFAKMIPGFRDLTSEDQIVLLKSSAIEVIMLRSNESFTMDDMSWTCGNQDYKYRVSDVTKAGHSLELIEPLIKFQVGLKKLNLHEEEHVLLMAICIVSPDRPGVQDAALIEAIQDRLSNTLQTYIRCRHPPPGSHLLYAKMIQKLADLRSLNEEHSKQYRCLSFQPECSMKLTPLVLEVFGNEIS
Sequence of Retinoic acid receptor RXR-alpha (Homo sapiens) (P19793 whole entry, looked up, the tested form may be a part): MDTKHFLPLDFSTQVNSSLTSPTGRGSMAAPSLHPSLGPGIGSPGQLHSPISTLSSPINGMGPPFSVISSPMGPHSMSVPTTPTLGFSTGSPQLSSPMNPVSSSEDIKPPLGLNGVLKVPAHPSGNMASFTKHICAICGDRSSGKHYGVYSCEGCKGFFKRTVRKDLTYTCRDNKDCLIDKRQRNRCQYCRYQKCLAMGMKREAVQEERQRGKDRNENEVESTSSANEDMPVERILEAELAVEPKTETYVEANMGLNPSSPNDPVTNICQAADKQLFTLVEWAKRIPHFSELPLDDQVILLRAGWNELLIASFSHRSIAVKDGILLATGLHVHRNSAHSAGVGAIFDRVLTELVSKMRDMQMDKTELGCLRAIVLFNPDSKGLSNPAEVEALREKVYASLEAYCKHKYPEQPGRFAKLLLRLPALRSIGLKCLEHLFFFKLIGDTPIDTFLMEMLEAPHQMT
Sequence of human Retinoid X Receptor beta (RXRb), RXRB (gene 6257) (P28702 whole entry, looked up): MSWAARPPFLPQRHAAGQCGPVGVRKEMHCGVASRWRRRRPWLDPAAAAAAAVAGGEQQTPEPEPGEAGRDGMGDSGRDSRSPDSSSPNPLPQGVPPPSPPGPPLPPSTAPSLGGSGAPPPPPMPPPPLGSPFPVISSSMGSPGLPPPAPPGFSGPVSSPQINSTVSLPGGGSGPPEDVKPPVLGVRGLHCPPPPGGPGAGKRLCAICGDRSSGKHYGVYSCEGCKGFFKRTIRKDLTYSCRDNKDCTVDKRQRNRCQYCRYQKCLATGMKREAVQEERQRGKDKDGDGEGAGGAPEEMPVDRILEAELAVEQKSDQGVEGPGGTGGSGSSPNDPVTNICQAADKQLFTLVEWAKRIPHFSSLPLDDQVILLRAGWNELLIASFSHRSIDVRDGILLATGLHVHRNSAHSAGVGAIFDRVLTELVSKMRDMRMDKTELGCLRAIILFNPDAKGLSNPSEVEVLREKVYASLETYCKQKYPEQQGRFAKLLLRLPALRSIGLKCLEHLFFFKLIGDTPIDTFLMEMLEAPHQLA

For the compound `CC(C)(O)C(=O)Nc1ccc([N+](=O)[O-])c(C(F)(F)F)c1`, the outcome in [1], in [2], in test [3], in test [4], in test [5] and in test [6] was inactive. Besides, the result in test [7], in [8], in [9], in test [10], in [11] and in test [12] was inactive. The result in test [13], in test [14], in test [15], in test [16], in [17] and in [18] was inactive. For the same compound, the concentration at half-maximal activity (AC50) in [3] was 22.8 µM (active) and 28.1 µM (active) and 15.6 µM (active).
Take `CCCN(CCC)N=O`: the outcome in test [1], in test [5], in test [6], in [7], in test [8] and in test [9] was inactive. The outcome in test [19], in [10], in test [12], in test [13], in test [14] and in test [20] was inactive. The result in test [15], in test [17] and in test [18] was inactive.
As to `C[C@]12CCC(=O)C=C1CC[C@@H]1[C@@H]2CC[C@@]2(C)[C@H]1CC[C@]2(C)O`, the result in [1], in test [2], in [3], in test [4], in test [5] and in test [6] was inactive. Also, the result in test [7], in [8], in test [9], in [19], in [10] and in [11] was inactive. The outcome in test [14], in test [15], in test [17] and in [18] was inactive. For the same compound, the AC50 in test [12] is 28.3 µM (active); in test [13], 9.79 µM (active).
Take `Cc1cc(-c2ccc(N)c(C)c2)ccc1N`: the compound was classed as inactive in [1], in [2], in [3], in [4], in [5] and in [6]. Moreover, the result in test [7], in test [8], in [9], in test [10], in test [11] and in test [12] was inactive. In addition, the outcome in [13], in test [14], in [15], in test [17] and in test [18] was inactive.
Regarding `CCC(C)(CC)c1cc(NC(=O)c2c(OC)cccc2OC)on1`, the call in [1], in [3], in test [5], in [6], in test [7] and in test [8] was inactive. Further, the result in [9], in [10], in test [11], in [12], in test [13] and in test [14] was inactive. Further, the outcome in test [15], in test [17] and in test [18] was inactive.
As to `O=C(O)C(F)(F)C(F)(F)C(F)(F)C(F)(F)C(F)(F)C(F)(F)C(F)(F)C(F)(F)C(F)(F)F`, the call in test [1], in [2], in test [4], in [5], in [8] and in test [10] was inactive. Besides, the result in test [13], in test [14], in test [17] and in [18] was inactive. The AC50 in [3] was 18.1 µM (active) and 13.4 µM (active) and 13.2 µM (active); in [5] it was 53.8 µM (active) and 54.9 µM (active); in [6] it was 18.5 µM (active) and 11.9 µM (active) and 13.4 µM (active); in test [7] it was 32.5 µM (active) and 54.6 µM (active) and 52.9 µM (active); in test [8], 48.2 µM (active) and 53.7 µM (active); in test [9], 33.2 µM (active) and 53.3 µM (active) and 56.7 µM (active). Further, the AC50 in test [10] is 58.5 µM (active) and 52.5 µM (active); in [12], 31.3 µM (active) and 53 µM (active) and 51.6 µM (active); in test [13], 32.4 µM (active); in test [15] it was 36.5 µM (active) and 52.1 µM (active) and 55 µM (active); in [16], 29.6 µM (active) and 12.6 µM (active) and 15.8 µM (active); in [18] it was 47 µM (active) and 55 µM (active).

Values taken from PubChem BioAssay (EPA / NIEHS).
